High-throughput results deposited in PubChem by several laboratories.
Ins promoter up: MIN6 insulin promoter up-regulation; MIN6 insulin promoter-GFP reporter, high-content imaging; hits give high values; z-score at 5 µM; 190,000 tested, 0.3% active; AID 1625;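 active means z-score above 3 at 5 µM with at least 500 cells counted in the well; inconclusive means wells under 500 cells, flagged as cytotoxic or low count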
INS promoter inh: TRM-6 insulin promoter activity inhibition; TRM-6 cells (human fetal islet line), insulin promoter-eGFP reporter, imaging; reporter expression induced with tamoxifen; inhibition, % at 2 µM; 130,000 tested, 0.9% active; AID 1273;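 active means inhibition above the mean plus 3 SD, with well images judged a real hit on visual review, cut at about 60% in these data, passing the limit was not always enough; inconclusive means inhibition over the cutoff but images rejected on review; inactive means inhibition not above the cutoff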
WT yeast gro inh: growth inhibition of WT yeast, mitochondrial fusion screen | mitochondrial fusion phenotypic screen, WT strain | inhibition, % at 10 µM | 190,000 tested, 2.1% active | AID 1362; in the data active means inhibition above about 58%; tested in S. cerevisiae
Lmaj promast: inhibitors of Leishmania major promastigote growth; Leishmania major promastigotes, resazurin fluorescence viability; inhibition, % at 10 µM; 200,000 tested, 9% active; AID 1063; in the data active means inhibition above about 50%;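 further: promastigotes grown with compound for 44 hours at 28 °C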
ROMK primary: human ROMK K+ channel modulation, primary screen. P48048. B-score at 10 µM. 130,000 tested, 2% active. Tet-inducible ROMK, thallium flux fluorescence; actives lie on both sides. AID 1918;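 active means signal ratio slope over the read window, or its plate-corrected B-score, at least 3 SD from the plate mean, either direction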;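 further: B-score of the F/F0 ratio slope over 7 to 12 s after thallium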
Target sequence (P48048 whole entry, looked up): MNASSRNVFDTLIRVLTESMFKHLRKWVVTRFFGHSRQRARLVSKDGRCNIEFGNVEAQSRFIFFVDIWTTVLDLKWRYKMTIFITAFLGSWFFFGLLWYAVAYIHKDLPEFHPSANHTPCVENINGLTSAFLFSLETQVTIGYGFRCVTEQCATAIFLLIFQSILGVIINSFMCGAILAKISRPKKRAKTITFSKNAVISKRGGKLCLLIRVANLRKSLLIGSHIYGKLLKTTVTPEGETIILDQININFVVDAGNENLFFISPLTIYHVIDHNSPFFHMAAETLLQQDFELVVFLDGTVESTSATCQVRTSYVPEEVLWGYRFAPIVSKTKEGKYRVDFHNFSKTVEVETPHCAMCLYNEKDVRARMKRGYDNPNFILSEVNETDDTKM
Cl transport mod: modulates chloride dependent transport by human KCC2; 190,000 tested, 2.2% active; AID 1456; Q9H2X9; KCC2 cells, thallium flux FluoZin-2 fluorescence; B-score of Tl+ flux slope (higher = more flux/activation; lower = inhibition) at 10 µM;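 active means thallium flux slope and its plate-corrected score both differing from the plate sample mean at a set confidence after two filtering rounds, in either direction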;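 further: slope of fluorescence scaled to starting intensity during 10 to 20 s after thallium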
The depositor's hits bear a star; ? = inconclusive; · = no result given. Sampled rows, rich in hits. Any-hit rate of the full collection: about 12%.

SMILES	Ins promoter up	INS promoter inh	WT yeast gro inh	Lmaj promast	ROMK primary	Cl transport mod
COc1ccccc1Cc1nc2ccccc2n1S(=O)(=O)c1ccc(Cl)cc1	-0.47	·	-15	75*	0.015	0.76
CCn1c(SCC(=O)Nc2cc3oc4ccccc4c3cc2OC)nnc1-c1cccs1	-0.78	-31	30	66*	-0.33	0.86
COc1cc(NS(=O)(=O)c2ccc(Br)cc2)c(OC)cc1NC(=O)c1ccco1	0.69	-33	8	91*	0.0058	-0.12
O=C(COC(=O)c1cc(=O)[nH]c2ccccc12)NC1CCCC1	1	·	-8	16	0.78	-0.19
CCN(CC)c1ccc(/C=C/C(=O)c2cccnc2)cc1	1.3	41	13	49	-0.65	·
CCCCCN(C(=O)NC(=O)NC(C)CC)S(C)(=O)=O (centres undefined)	-0.14	·	-5	-2	·	0.26
Cc1ccc(OCC(O)Cn2c(=N)n(CCN3CCOCC3)c3ccccc32)cc1 (centres undefined)	-0.76	-36	·	5	-0.86	-0.56
CCOC(=O)CNC(=O)c1cn(C)c(=O)c2cc(OC)c(OC)cc12	3.2*	·	2	0	·	0.66
Cc1ccccc1Cn1ccc(NC(=O)c2onc(C)c2Cl)n1	-0.6	-100	5	-3	·	-1.7
CN(C)C(=O)C1C2NC(=S)N(c3ccc(Cl)cc3)C1(C)Oc1ccc(Cl)cc12 (centres undefined)	-0.5	-7	-9	5	0.14	0.54
COc1ccc(NC(=O)c2cccc([N+](=O)[O-])c2)cc1	0.22	-12	18	3	0.17	1.2
CNC(=O)c1[nH]cnc1C(=O)N[C@@H](C)C(=O)OCc1ccccc1	1.6	·	·	·	·	-0.83
COc1cccc(-c2nc(NC(C)C)c3ccccc3n2)c1O	-0.83	·	56	56*	-0.29	·
CCNC(=O)c1cc(S(=O)(=O)N(C)C)c(Cl)cc1Cl	-0.89	·	-14	-2	0.39	0.45
Cc1nnc2n(c1=O)N=C(c1ccc(Cl)cc1)CS2	-0.27	35	0	80*	0.22	0.059
CCc1ccc(-n2cccc2/C=C2/C(=N)N3C(=NC2=O)SN=C3S(C)(=O)=O)cc1	1.1	-125	10	-11	0.16	-5.4*
O=C(CCC1CCCN(Cc2ccc3c(c2)OCCO3)C1)NCc1ccc(F)c(F)c1 (centres undefined)	-0.52	·	4	73*	-1.9	-0.061
O=C(Nc1nnc(-c2ccc(Cl)cc2)o1)c1ccc(N2C(=O)CCC2=O)cc1	0.04	25	7	66*	1.1	12*
COc1cccc(N2CCN(c3cnc4ccccc4n3)CC2)c1	0.17	·	-10	70*	-0.17	0.039
COc1ccc(C(=O)Nc2nnc(-c3ccccc3)o2)cc1OC	-1.1	·	-2	32	0.33	·
COCCNC(=O)COc1ccc(Br)cc1Cl	·	7	-11	1	·	0.24
Cc1cc(C)cc(NC(=O)N(CCC#N)Cc2cccs2)c1	-0.16	·	·	·	-0.94	-0.3
O=C(CCNC(=O)c1ccccc1Cl)Nc1nc(-c2ccc3ccccc3c2)cs1	0.1	8	43	80*	-0.55	-0.86
c1ccc2c(CSc3ncnc4nc[nH]c34)cccc2c1	·	56	65*	-4	-1.2	-1.2
Cc1c(NC(=O)c2ncn[nH]2)cccc1-c1nc2ccccc2s1	-0.32	25	0	100*	·	-0.47
SMILES	Ins promoter up	INS promoter inh	WT yeast gro inh	Lmaj promast	ROMK primary	Cl transport mod
Cc1ccc2cccc(Oc3ccc([N+](=O)[O-])cc3[N+](=O)[O-])c2n1	0.05	0	-8	-1	·	-2.1
CC(=O)Nc1ccc(Nc2nc(C)c([N+](=O)[O-])c(Nc3ccccc3)n2)cc1	-1.8	-10	13	91*	0.016	-0.59
C/C(=C\C(=O)c1cccnc1)Nc1ccc(O)cc1	2.3	·	12	99*	0.32	0.37
CC(C)(C)C1(O)CC(C(F)(F)F)=NN1C(=O)CCCc1ccccc1 (centres undefined)	0.61	·	32	7	0.51	-0.7
CCC(CO)NCc1cc(OC)c(OCC(=O)NCCc2ccccc2)cc1Br (centres undefined)	-0.28	·	-11	97*	-0.78	-0.93
CCCCC(CC)CNC(=O)C1CCCN(S(=O)(=O)c2cnc[nH]2)C1 (centres undefined)	-0.06	·	-9	-7	·	1.3
CC(=O)Nc1ccc(Nc2cc(C)nc3c(-c4ccc(Cl)cc4)cnn23)cc1	·	80*	21	79*	·	0.69
COc1cc(/C=N/NC(=O)c2ccc(-n3cccc3)cc2)ccc1O	-0.11	71*	27	8	1.3	-1.7
COc1cccc(/C=C(/C(=O)OCC(N)=O)c2ccccc2)c1	0.65	·	1	13	0.08	-0.02
COc1cccc(OC)c1C(=O)OCC(=O)NCC(C)C	0.21	0	3	3	-0.5	0.76
CS(=O)(=O)N(CC(=O)Nc1ccc2c(c1)OCCO2)Cc1ccc(Cl)cc1	2.1	53	-7	96*	·	·
O=C(Nc1ccc(CN2CCOCC2)cc1)c1ccc(-c2ccc(Br)cc2)o1	-2.7	-118	64	83*	-1.5	0.055
CC(C)Cc1nc2oc3c(N4CCN(CCO)CC4)ncnc3c2c2c1CCCC2	-1.1	·	18	52*	·	-0.24
CCN(CC(O)COCc1ccc(Cl)cc1)C1CCCCC1 (centres undefined)	-0.65	-64	-4	68*	0.98	-1.5
Cc1cccc(OCC(=O)NCC(=O)N/N=C/c2ccc(O)cc2O)c1	-0.45	·	·	·	-0.015	0.5
CCCCNC(=S)Nc1ccc(-c2nc3ccc(C)cc3s2)cc1	-0.22	-27	7	4	-0.31	1.1
CCN(CC)CCN(C(=O)c1c(F)cccc1F)c1nc2cc(C)cc(C)c2s1	-0.43	28	59*	21	0.3	-1.9
O=C(NC1CCCC1)C(c1ccccc1F)N(C(=O)Cc1cccs1)c1ccc2c(c1)OCCO2 (centres undefined)	-1	-55	2	46	·	-2.3
CC(C)NC(=O)c1c(CSc2ccccc2)noc1C(=O)NCc1ccccc1	-0.05	·	·	·	·	0.11
CC(C)CNC(=S)NC(=O)c1ccc(Cl)cc1Cl	2	·	1	-6	·	39*
CCCC(c1nnnn1C(C)(C)CC)N1CCN(C2CCCC2)CC1 (centres undefined)	-1.6	-13	5	20	-1.3	·
Cc1cccc(OCCCC(=O)Nc2ccc(N3CCOCC3)cc2)c1	-0.39	21	9	1	0.76	0.87
CCOC(=O)N1CCC(NC(=O)C2CCN(C(=O)c3cc4oc(C)cc4n3Cc3c(F)cccc3Cl)CC2)CC1	-0.14	5	20	75*	1.8	-0.95
Fc1ccccc1/C=N/Nc1ncnc2nc[nH]c12	0.18	-32	5	52*	0.27	-0.11
O=C(Nc1ccccc1)Nc1cccc(C(F)(F)F)c1	-1.2	20	38	-4	-0.58	0.42
Cc1ccc(OCCCCn2cnc3ccccc32)cc1	0.81	·	65*	12	-0.44	0.23
CCOC(=O)C1=C(C)NC2=C(C(=O)CCC2)C1c1cccs1 (centres undefined)	0.13	42	-27	16	-0.38	·
